Measurements: PubChem BioAssay (Tox21)
Values joined by “and” are separate entries in the source; they are usually repeats but may differ in a detail not shown here. Identical values can stand only once. Active and inactive are the calls of the source. Entries that show only a call come without a potency. Calls come from the whole dose curve.

What follows are compounds tested against Acetylcholinesterase (Homo sapiens) (UniProt P22303) (assay: Acetylcholinesterase (AChE) small molecule antagonists: enzyme-based qHTS assay (AID 1347397; note: nearly all actives have a fitted effect of over 55% in size)). Details: Potency: AChE enzyme activity inhibition; outcome: AChE enzyme activity inhibition; series mostly up to 115 µM.
In short: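 Recombinant human AChE, dispensed at 50 mU/mL, was preincubated with Tox21 10K compounds or DMSO vehicle for 30 min at room temperature. DTNB plus acetylthiocholine was then added, and thiocholine was measured colorimetrically after a further 10 min.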
Potency is the fitted concentration of half-maximal effect.

Acetylcholinesterase (Homo sapiens), sequence (P22303 whole entry, looked up): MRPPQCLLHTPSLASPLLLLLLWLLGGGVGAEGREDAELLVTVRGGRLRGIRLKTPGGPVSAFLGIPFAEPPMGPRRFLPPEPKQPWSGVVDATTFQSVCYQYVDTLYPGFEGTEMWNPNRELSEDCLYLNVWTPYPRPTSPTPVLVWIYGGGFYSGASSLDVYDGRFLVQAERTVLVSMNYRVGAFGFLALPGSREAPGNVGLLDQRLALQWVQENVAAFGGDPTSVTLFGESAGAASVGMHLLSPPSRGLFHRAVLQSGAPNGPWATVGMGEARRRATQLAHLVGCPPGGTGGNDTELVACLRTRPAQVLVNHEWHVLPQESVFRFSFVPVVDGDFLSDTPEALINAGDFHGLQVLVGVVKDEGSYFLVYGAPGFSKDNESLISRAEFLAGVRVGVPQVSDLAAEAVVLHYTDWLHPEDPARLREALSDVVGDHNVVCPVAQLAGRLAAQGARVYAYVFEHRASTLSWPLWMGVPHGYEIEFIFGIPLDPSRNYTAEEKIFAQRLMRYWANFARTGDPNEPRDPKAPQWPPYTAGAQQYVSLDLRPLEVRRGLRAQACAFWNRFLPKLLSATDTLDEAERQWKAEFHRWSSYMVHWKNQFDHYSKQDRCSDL

SMILES | Potency
OCc1ccccc1 | inactive
CCC(C)(C)C(=O)O[C@H]1C[C@@H](C)C=C2C=C[C@H](C)[C@H](CC[C@@H]3C[C@@H](O)CC(=O)O3)[C@H]21 | inactive
CCC1CO1 (stereo not given) | inactive
CCCCC(CC)COC(=O)CCCCC(=O)OCc1ccccc1 (stereo not given) | inactive
CCCCCCCCCCCCCCC(=O)NC(CO)CCCCCCCCCCCCCC (stereo not given) | inactive
O=Cc1c(Cl)cccc1Cl | inactive
Cc1ccc(C)c(O)c1 | inactive
Cc1cc2c(cc1S(N)(=O)=O)S(=O)(=O)CCC2 | inactive
COC(=O)CC(C)CCC=C(C)C (stereo not given) | inactive
CC(=O)OCc1ccccc1 | inactive
c1ccc(Sc2ccccc2)cc1 | inactive
N=c1ccn2c(n1)O[C@H]1[C@H](O)[C@@H](CO)O[C@H]12 | inactive
CCCCOC(=O)[C@H](C)O | inactive
N#C[C@@H]1C[C@@H]2C[C@@H]2N1C(=O)[C@@H](N)C12CC3CC(CC(O)(C3)C1)C2 | inactive
COc1ccc(Cc2cnc(N)nc2N)cc1OC | inactive
CN1CCc2cccc3c2[C@H]1Cc1ccc(O)c(O)c1-3 | 40.4 µM (active) and 21.1 µM (active)
O=C(c1ccc(O)cc1)c1ccc(O)c(O)c1O | inactive
CCCCCCCCCCCCCCCC(=O)OC(C)C | inactive
O=C(c1ccccc1)c1ccc(O)cc1O | inactive
CNC(=O)c1ccccc1 | inactive
O=c1[nH]c(=O)n([C@H]2CCCO2)cc1F | inactive
O=C(O)c1ccc2cc(O)ccc2c1 | inactive
C=CCCCCCC | inactive
Cc1ccc(OC(=O)CC(C)C)cc1 | inactive
CCN(CC)CC(=O)Nc1c(C)cccc1C(=O)OC | inactive
